{"source": "ChEMBL document CHEMBL3988442", "about": "“University of Dundee, Small-Polar-MMV Screening Library” (2021)", "tested_on": "Leishmania donovani", "assay": "Leishmania intramacrophage assay", "type": "functional, organism-based", "set-up": "scale not given: in the data most compounds retested in dose-response had high values", "note": "Screen size: about 69,000 compounds; about 1,000 (1.4%) showed an effect of 50% or more. Only a selection was taken, and strong results are over-represented in it overall.", "data": [{"smiles": "NC1CCCCN(Cc2ccccc2CS(=O)(=O)c2ccccc2)C1", "note": "(centres undefined)", "values": [{"measurement": "Percent Effect", "setting": "30.3 µM, […]", "value": 64.11, "unit": "%"}]}, {"smiles": "N[C@@H]1CCN(Cc2ccccc2CS(=O)(=O)c2ccccc2)C[C@H]1O", "values": [{"measurement": "Percent Effect", "setting": "30.3 µM, […]", "value": 11.27, "unit": "%"}]}, {"smiles": "O=S(=O)(Cc1ccccc1CN1CC[C@H](CO)[C@H](O)C1)c1ccccc1", "values": [{"measurement": "Percent Effect", "setting": "30.3 µM, […]", "value": 22.14, "unit": "%"}]}, {"smiles": "Cc1cnn(C2CN(Cc3nc(-c4ccccn4)no3)C2)c1", "values": [{"measurement": "Percent Effect", "setting": "30 µM", "value": -31.22, "unit": "%"}]}, {"smiles": "Cc1ccc(S(=O)(=O)N2CCN(CCCn3ccnc3)CC2)cc1", "values": [{"measurement": "Percent Effect", "setting": "30.3 µM, […]", "value": 3.879, "unit": "%"}]}, {"smiles": "O=S(=O)(c1ccccc1)N1CCCN(CCCn2ccnc2)CC1", "values": [{"measurement": "Percent Effect", "setting": "30 µM, 30.03 µM", "value": 52.87, "unit": "%"}]}, {"smiles": "O=S(=O)(c1ccccc1)N1CCN(CCn2ccnc2)CC1", "values": [{"measurement": "Percent Effect", "setting": "30 µM, 30.03 µM", "value": 0.5728, "unit": "%"}]}, {"smiles": "CCc1cc(=O)[nH]c2nnc(SCC(=O)NC(C)C)n12", "values": [{"measurement": "Percent Effect", "setting": "30.3 µM, […]", "value": -15.02, "unit": "%"}]}, {"smiles": "COc1ccc(C(=O)N2CC[C@@]3(O)CCCC[C@H]3C2)cc1OC", "values": [{"measurement": "Percent Effect", "setting": "30.3 µM, […]", "value": 15.68, "unit": "%"}]}, {"smiles": "Cc1ccc2cc(C3(O)CCN(C(=O)CSC(C)C)CC3)ccc2n1", "values": [{"measurement": "Percent Effect", "setting": "30.3 µM, […]", "value": 27.25, "unit": "%"}]}, {"smiles": "Cc1nc(C2CCCNC2)nc2c1CCCN2Cc1ccccn1.Cl.Cl", "note": "(centres undefined)", "values": [{"measurement": "Percent Effect", "setting": "30.3 µM, […]", "value": 30.18, "unit": "%"}]}, {"smiles": "CNc1cc(-c2cccc(CN)c2)c2cc[nH]c2n1", "values": [{"measurement": "Percent Effect", "setting": "30.3 µM, […]", "value": 52.08, "unit": "%"}]}, {"smiles": "CNc1cc(-c2ccccc2CN)c2cc[nH]c2n1", "values": [{"measurement": "Percent Effect", "setting": "30.3 µM, […]", "value": 31.34, "unit": "%"}]}, {"smiles": "CNc1cc(-c2ccc(COCCN)cc2)c2cc[nH]c2n1", "values": [{"measurement": "Percent Effect", "setting": "30.3 µM, […]", "value": -14.52, "unit": "%"}]}, {"smiles": "C=C(C)CN1CCC(C(=O)c2cc(F)ccc2F)CC1", "values": [{"measurement": "Percent Effect", "setting": "30 µM", "value": 41.7, "unit": "%"}]}, {"smiles": "Cc1cccc2c1nc(CCO)n2-c1ccc(C(=O)N2CCOCC2)o1", "values": [{"measurement": "Percent Effect", "setting": "30.3 µM, […]", "value": 26.23, "unit": "%"}]}, {"smiles": "CC(=O)N1N=C(COc2ccc(C)cc2)OC1c1ccc(N(C)C)cc1", "note": "(centres undefined)", "values": [{"measurement": "Percent Effect", "setting": "30.3 µM, […]", "value": 54.92, "unit": "%"}]}, {"smiles": "COc1ccc(C2OC(COc3ccc(C)cc3)=NN2C(C)=O)cc1", "note": "(centres undefined)", "values": [{"measurement": "Percent Effect", "setting": "30.3 µM, […]", "value": 8.051, "unit": "%"}]}, {"smiles": "COCCNc1nc(N2CCOCC2)nc2nccnc12", "values": [{"measurement": "Percent Effect", "setting": "30.3 µM, […]", "value": 21.04, "unit": "%"}]}, {"smiles": "CC(C)=CCN1CCN(C(=O)C2CC2)CC1", "values": [{"measurement": "Percent Effect", "setting": "30.3 µM, […]", "value": -4.864, "unit": "%"}]}, {"smiles": "COc1ccccc1CC(NC(=O)N1CCC[C@@H]1CO)C(C)C", "note": "(some centres undefined)", "values": [{"measurement": "Percent Effect", "setting": "30.3 µM, […]", "value": 9.914, "unit": "%"}]}, {"smiles": "CS(=O)(=O)CCNC(=O)Nc1sc2ccccc2c1Cl", "values": [{"measurement": "Percent Effect", "setting": "30.3 µM, […]", "value": -48.56, "unit": "%"}]}, {"smiles": "CN(C)CC(C)(O)CNC(=O)Nc1sc2ccccc2c1Cl", "note": "(centres undefined)", "values": [{"measurement": "Percent Effect", "setting": "30.3 µM, […]", "value": 53.76, "unit": "%"}]}, {"smiles": "CN(C)C(=O)CCNC(=O)Nc1sc2ccccc2c1Cl", "values": [{"measurement": "Percent Effect", "setting": "30.3 µM, […]", "value": -8.505, "unit": "%"}]}, {"smiles": "CN(CC(=O)NC(Cc1ccsc1)c1cccnc1)Cc1cccnc1.Cl", "note": "(centres undefined)", "values": [{"measurement": "Percent Effect", "setting": "30.3 µM, […]", "value": 2.46, "unit": "%"}]}, {"smiles": "O=c1[nH]c2c(c(=O)n1C1CCCCC1)CCC2Nc1ccccc1Cl", "note": "(centres undefined)", "values": [{"measurement": "Percent Effect", "setting": "30 µM, 30.03 µM", "value": 19.4, "unit": "%"}]}, {"smiles": "CC(CNC(=O)c1cccc(-n2cccn2)n1)Cn1ccnc1", "note": "(centres undefined)", "values": [{"measurement": "Percent Effect", "setting": "30.3 µM, […]", "value": 11.75, "unit": "%"}]}, {"smiles": "O=C(NC[C@H]1CC[C@H](c2ccnc3ncnn32)CC1)c1ccccn1", "values": [{"measurement": "Percent Effect", "setting": "30.3 µM, […]", "value": 56.14, "unit": "%"}]}, {"smiles": "O=C(NC[C@H]1CC[C@H](c2ccnc3ncnn32)CC1)C1CC1", "values": [{"measurement": "Percent Effect", "setting": "30.3 µM, […]", "value": 16.97, "unit": "%"}]}, {"smiles": "COCC(=O)NC[C@H]1CC[C@H](c2ccnc3ncnn32)CC1", "values": [{"measurement": "Percent Effect", "setting": "30.3 µM, […]", "value": 23.66, "unit": "%"}]}, {"smiles": "COc1ccc(OCc2noc(CN(C)C3CCS(=O)(=O)C3)n2)cc1", "note": "(centres undefined)", "values": [{"measurement": "Percent Effect", "setting": "30.3 µM, […]", "value": 17.47, "unit": "%"}]}, {"smiles": "O=C(CC1=CCCCC1)Nc1ccc(CN2C(=O)CCC2=O)cc1", "values": [{"measurement": "Percent Effect", "setting": "30.3 µM, […]", "value": -19.22, "unit": "%"}]}, {"smiles": "C[C@@H]1CN(C2CCN(c3ccccc3F)CC2)CC[C@]1(C)O", "values": [{"measurement": "Percent Effect", "setting": "30.3 µM, […]", "value": 62.06, "unit": "%"}]}, {"smiles": "C[C@@H]1CN(C2CCN(c3ccccc3F)CC2)C[C@]1(C)O", "values": [{"measurement": "Percent Effect", "setting": "30.3 µM, […]", "value": 31.62, "unit": "%"}]}, {"smiles": "CC(=O)N[C@@H]1CN(C2CCN(c3ccccc3F)CC2)C[C@H]1C(C)C", "values": [{"measurement": "Percent Effect", "setting": "30.3 µM, […]", "value": -2.556, "unit": "%"}]}, {"smiles": "CCC(O)CN1CCN(C(=O)c2cccn2Cc2ccccc2)CC1", "note": "(centres undefined)", "values": [{"measurement": "Percent Effect", "setting": "30 µM, 30.03 µM", "value": 13.25, "unit": "%"}]}, {"smiles": "Cn1cc(C(=O)N[C@H]2CN(Cc3nccs3)[C@@H]3CCCO[C@H]23)cn1.O=C(O)C(F)(F)F", "values": [{"measurement": "Percent Effect", "setting": "30.3 µM, […]", "value": 15.38, "unit": "%"}]}, {"smiles": "CC(NCc1cccc2c1OCCO2)c1cc2c(cc1Br)OCCO2", "note": "(centres undefined)", "values": [{"measurement": "Percent Effect", "setting": "30.3 µM, […]", "value": 73.82, "unit": "%"}]}, {"smiles": "CC(NCc1ccccn1)c1cc2c(cc1Br)OCCO2", "note": "(centres undefined)", "values": [{"measurement": "Percent Effect", "setting": "30.3 µM, […]", "value": 16.93, "unit": "%"}]}, {"smiles": "CC(NCc1ccncc1)c1cc2c(cc1Br)OCCO2", "note": "(centres undefined)", "values": [{"measurement": "Percent Effect", "setting": "30.3 µM, […]", "value": 16.23, "unit": "%"}]}, {"smiles": "O=C(NCCNc1ncccn1)N1CCN(c2nccs2)CC1", "values": [{"measurement": "Percent Effect", "setting": "30.3 µM, […]", "value": 13.95, "unit": "%"}]}, {"smiles": "CS(=O)(=O)Cc1cc(F)ccc1NCc1nnsc1Cl", "values": [{"measurement": "Percent Effect", "setting": "30.3 µM, […]", "value": -4.772, "unit": "%"}]}, {"smiles": "Cn1ccnc1CN1CCC2(CC1)COCCN(c1ncccn1)C2", "values": [{"measurement": "Percent Effect", "setting": "30.3 µM, […]", "value": 59.31, "unit": "%"}]}, {"smiles": "Cn1ccnc1CN1CCC2(CC1)COCCN(S(C)(=O)=O)C2.O=C(O)C(F)(F)F", "values": [{"measurement": "Percent Effect", "setting": "30.3 µM, […]", "value": 39.8, "unit": "%"}]}, {"smiles": "Cn1ccnc1CN1CCC2(COCCN(Cc3ccsc3)C2)C1", "note": "(centres undefined)", "values": [{"measurement": "Percent Effect", "setting": "30 µM, 30.03 µM", "value": 46.66, "unit": "%"}]}, {"smiles": "NCC(=O)N1CCC2(CC1)CN(C(=O)Cc1ccc(Cl)cc1)CCO2", "values": [{"measurement": "Percent Effect", "setting": "30.3 µM, […]", "value": -4.476, "unit": "%"}]}, {"smiles": "Cc1nccn1C1CCCN(C(=O)c2cccc(Cn3ccnc3)c2)C1", "note": "(centres undefined)", "values": [{"measurement": "Percent Effect", "setting": "30 µM", "value": 43.46, "unit": "%"}]}, {"smiles": "CCN(CCO)C[C@@H]1CN(C(=O)c2sc3ccccc3c2C)C[C@@H]1CO", "values": [{"measurement": "Percent Effect", "setting": "30.3 µM, […]", "value": -0.1561, "unit": "%"}]}, {"smiles": "COc1ccc(-c2nc(CC(=O)N(C)CCC#N)cs2)cc1OC", "values": [{"measurement": "Percent Effect", "setting": "30.3 µM, […]", "value": 0.3942, "unit": "%"}]}]}
